“And” between values parts separate entries of the source, which are not always exact repeats. Equal values may be shown once. Inconclusive results are not listed. The source made the active and inactive calls. Rule for the calls, unless noted: active = hit-call score of the fitted dose curve at least 0.9, where 1 is the maximum; inconclusive = response in the unintended direction; inactive = score below 0.9.
What was measured:
[1] = biological target: rat Thyrotropin Releasing Hormone Receptor (TRH), Trhr (gene 25570) (UniProt Q01717); experiment: NVS_GPCR_rTRH: NovaScreen (NVS) G Protein-Coupled Receptor Assay for rat Thyrotropin Releasing Hormone Receptor (TRH) (AID 2283329);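 note: hit means lower bound tracer signal versus DMSO baseline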
rat Thyrotropin Releasing Hormone Receptor (TRH), Trhr (gene 25570), sequence (Q01717 whole entry, looked up): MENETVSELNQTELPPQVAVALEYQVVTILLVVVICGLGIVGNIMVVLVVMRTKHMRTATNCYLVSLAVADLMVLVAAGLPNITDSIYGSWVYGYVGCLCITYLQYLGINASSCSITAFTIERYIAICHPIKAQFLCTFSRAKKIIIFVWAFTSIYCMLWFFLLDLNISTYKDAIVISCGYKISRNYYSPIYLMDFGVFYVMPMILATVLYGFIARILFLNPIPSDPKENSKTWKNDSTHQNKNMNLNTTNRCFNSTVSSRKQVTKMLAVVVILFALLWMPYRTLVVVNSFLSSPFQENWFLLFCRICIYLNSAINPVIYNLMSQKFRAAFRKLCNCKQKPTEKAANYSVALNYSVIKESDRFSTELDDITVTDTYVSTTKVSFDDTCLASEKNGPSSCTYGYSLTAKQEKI
How it was run: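 Rat forebrain membrane prep, radioligand displacement, filter scintillation readout at 4 h. Single conc 25 uM, duplicate; actives retested as concentration series. DMSO = negative control/baseline.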

[2] = biological target: Voltage-gated inwardly rectifying potassium channel KCNH2 (Homo sapiens) (UniProt Q12809); experiment: NVS_IC_hKhERGCh: NovaScreen (NVS) Ion Channel Assay for human Potassium Channel ERG (KhERGCh) (AID 2283333)
Voltage-gated inwardly rectifying potassium channel KCNH2 (Homo sapiens), sequence (Q12809 whole entry, looked up): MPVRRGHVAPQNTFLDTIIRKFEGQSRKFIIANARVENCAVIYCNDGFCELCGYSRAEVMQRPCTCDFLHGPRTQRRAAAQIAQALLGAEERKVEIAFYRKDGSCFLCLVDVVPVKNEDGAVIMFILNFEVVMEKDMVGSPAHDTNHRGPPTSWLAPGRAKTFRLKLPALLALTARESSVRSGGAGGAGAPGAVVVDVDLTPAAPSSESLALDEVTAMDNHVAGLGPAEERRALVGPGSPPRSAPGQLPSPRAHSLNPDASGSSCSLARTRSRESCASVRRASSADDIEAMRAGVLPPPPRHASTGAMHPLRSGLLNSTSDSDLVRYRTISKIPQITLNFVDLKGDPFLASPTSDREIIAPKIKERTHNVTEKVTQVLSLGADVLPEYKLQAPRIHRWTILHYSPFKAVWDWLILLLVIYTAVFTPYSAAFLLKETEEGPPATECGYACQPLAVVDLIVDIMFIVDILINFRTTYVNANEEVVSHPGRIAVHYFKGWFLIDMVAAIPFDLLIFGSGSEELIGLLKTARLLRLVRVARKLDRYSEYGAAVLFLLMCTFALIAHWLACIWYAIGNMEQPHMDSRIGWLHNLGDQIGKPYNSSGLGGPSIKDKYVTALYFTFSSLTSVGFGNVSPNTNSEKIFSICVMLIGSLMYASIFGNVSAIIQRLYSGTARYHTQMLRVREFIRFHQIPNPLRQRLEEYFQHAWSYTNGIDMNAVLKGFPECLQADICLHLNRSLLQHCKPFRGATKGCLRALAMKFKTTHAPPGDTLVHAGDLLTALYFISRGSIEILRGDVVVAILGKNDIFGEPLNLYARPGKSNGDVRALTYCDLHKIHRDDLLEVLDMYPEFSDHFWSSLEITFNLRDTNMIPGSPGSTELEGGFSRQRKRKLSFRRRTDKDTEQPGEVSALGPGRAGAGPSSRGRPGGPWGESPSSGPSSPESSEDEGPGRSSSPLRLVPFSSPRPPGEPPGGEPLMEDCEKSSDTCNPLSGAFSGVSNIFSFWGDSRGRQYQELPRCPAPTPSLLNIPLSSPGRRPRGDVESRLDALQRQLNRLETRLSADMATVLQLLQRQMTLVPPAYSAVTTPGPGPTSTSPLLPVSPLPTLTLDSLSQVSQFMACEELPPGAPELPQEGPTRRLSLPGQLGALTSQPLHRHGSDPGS
How it was run: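 Membranes from CHO cells expressing human ERG; displacement of radioligand measured by filtration and scintillation after 0.75 h. Single-concentration duplicate screen at 25 uM, then concentration-response for actives; DMSO baseline.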

[3] = biological target: human Peripheral-type Benzodiazepine Receptor (PBR), TSPO (gene 706) (UniProt P30536); experiment: NVS_MP_hPBR: NovaScreen (NVS) Membrane Protein Assay for human Peripheral-type Benzodiazepine Receptor (PBR) (AID 2283331);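 note: hits reduce radioligand binding relative to DMSO baseline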
human Peripheral-type Benzodiazepine Receptor (PBR), TSPO (gene 706), sequence (P30536 whole entry, looked up): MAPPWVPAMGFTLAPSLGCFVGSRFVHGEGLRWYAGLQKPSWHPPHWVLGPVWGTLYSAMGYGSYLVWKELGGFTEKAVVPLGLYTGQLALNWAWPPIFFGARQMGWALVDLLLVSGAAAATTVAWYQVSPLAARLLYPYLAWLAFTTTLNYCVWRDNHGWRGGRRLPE
How it was run: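 Cell-free binding to human colonic membrane preparations measured by filter-based scintillation counting after 1 h. Compounds first run at 25 uM in duplicate, then concentration series for actives; signal loss against DMSO baseline.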

[4] = biological target: rat Peripheral-type Benzodiazepine Receptor (PBR), Tspo (gene 24230) (UniProt P16257); experiment: NVS_MP_rPBR: NovaScreen (NVS) Membrane Protein Assay for rat Peripheral-type Benzodiazepine Receptor (PBR) (AID 2283335)
rat Peripheral-type Benzodiazepine Receptor (PBR), Tspo (gene 24230), sequence (P16257 whole entry, looked up): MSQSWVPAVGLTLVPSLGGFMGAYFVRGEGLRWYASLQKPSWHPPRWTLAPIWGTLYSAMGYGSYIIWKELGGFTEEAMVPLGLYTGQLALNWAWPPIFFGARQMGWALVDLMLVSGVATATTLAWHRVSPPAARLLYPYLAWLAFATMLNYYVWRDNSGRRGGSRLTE
How it was run: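 Competitive displacement of specific radioligand from rat kidney membrane PBR, read by filtration and scintillation after 1 h. Compounds first tested at 25 uM in duplicate, then in concentration series; signal loss relative to DMSO.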

[5] = biological target: rat Neonicotinoid receptor (NNR), Chrna7 (gene 25302) (UniProt Q05941); experiment: NVS_LGIC_rNNR_BungSens: NovaScreen (NVS) Ligand-Gated Ion Channel Assay for rat Neonicotinoid receptor (NNR) (AID 2283315)
How it was run: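 Rat cortical membrane preparation incubated 2.5 h with tritiated or iodinated radioligand and test chemical. Bound radioactivity was filtered and counted by scintillation, and displacement was analysed against DMSO.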

[6] = biological target: human Androgen Receptor (AR), AR (gene 367) (UniProt P10275); experiment: NVS_NR_hAR: NovaScreen (NVS) Nuclear Receptor Binding Assay for human Androgen Receptor (AR) (AID 2283332)
human Androgen Receptor (AR), AR (gene 367), sequence (P10275 whole entry, looked up): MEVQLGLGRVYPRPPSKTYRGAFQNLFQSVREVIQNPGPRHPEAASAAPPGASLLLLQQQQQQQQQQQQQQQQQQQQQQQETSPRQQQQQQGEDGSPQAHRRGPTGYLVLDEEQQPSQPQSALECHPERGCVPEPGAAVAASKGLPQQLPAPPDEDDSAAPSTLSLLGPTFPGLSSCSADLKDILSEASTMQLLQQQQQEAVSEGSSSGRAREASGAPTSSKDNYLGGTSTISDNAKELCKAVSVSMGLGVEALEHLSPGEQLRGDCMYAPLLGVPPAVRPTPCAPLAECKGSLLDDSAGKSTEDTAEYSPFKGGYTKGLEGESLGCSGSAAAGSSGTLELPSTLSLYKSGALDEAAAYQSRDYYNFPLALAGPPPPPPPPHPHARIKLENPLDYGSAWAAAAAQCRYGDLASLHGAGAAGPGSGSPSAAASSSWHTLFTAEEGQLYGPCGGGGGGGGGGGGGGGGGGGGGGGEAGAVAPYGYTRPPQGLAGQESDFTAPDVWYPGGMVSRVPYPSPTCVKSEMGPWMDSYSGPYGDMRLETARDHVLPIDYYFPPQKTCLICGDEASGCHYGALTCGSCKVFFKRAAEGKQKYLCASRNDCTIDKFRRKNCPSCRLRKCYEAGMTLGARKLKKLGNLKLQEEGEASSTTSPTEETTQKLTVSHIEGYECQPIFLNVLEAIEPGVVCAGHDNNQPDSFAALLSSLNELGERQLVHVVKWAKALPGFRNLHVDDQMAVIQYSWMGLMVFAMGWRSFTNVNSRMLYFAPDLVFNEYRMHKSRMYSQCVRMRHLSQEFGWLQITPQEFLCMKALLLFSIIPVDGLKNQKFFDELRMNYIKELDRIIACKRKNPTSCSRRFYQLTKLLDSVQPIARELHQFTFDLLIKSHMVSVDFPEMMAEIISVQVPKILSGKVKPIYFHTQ
How it was run: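 Radioligand competitive binding, scintillation read-out, in cell-free extract from LnCAP, measured 20 h after dosing. Screened first in duplicate at 25 uM, then concentration series for actives; activity fitted against DMSO.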

[7] = biological target: rat Gamma-Aminobutyric Acid Type A Receptor, Non-Selective (GABAR-NonSelective), Gabra1 (gene 29705) (UniProt P62813); experiment: NVS_LGIC_rGABAR_NonSelective: NovaScreen (NVS) Ligand-Gated Ion Channel Assay for rat Gamma-Aminobutyric Acid Type A Receptor, Non-Selective (GABAR-NonSelective) (AID 2283326)
rat Gamma-Aminobutyric Acid Type A Receptor, Non-Selective (GABAR-NonSelective), Gabra1 (gene 29705), sequence (P62813 whole entry, looked up): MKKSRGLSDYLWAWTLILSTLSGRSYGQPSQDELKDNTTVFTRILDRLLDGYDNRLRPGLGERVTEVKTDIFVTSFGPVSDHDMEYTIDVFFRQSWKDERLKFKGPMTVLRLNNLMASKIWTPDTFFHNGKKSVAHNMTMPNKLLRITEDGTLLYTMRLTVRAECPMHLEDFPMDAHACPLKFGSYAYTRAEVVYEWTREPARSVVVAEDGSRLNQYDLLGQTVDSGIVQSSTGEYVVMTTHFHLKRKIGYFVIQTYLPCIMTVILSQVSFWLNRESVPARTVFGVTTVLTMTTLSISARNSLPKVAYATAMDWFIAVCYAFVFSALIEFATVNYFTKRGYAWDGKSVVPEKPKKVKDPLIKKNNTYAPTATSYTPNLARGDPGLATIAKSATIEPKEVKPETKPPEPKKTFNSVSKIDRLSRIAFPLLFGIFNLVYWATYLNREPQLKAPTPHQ
How it was run: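 Compounds were first screened in duplicate at 25 uM, with actives run as singleton concentration series (max 50 uM). Binding of a radioligand to rat whole-brain GABA-A preparation was measured by filtration and scintillation counting after 1 h, DMSO baseline.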

[8] = biological target: Sodium channel protein type 1 subunit alpha (Rattus norvegicus) (UniProt P04774); experiment: NVS_IC_rNaCh_site2: NovaScreen (NVS) Ion Channel Assay for rat Sodium Channel, Site 2 (NaCh) (AID 2283322);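 note: hit means loss of radioligand binding signal relative to DMSO so AC50 marks displacement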
How it was run: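 Initial duplicate single-point testing at 25 uM, followed by concentration-response runs for actives. Binding of radioligand to rat forebrain membranes quantified after 1 h via filter-based radiodetection.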

[9] = biological target: rat Neurokinin-3 Receptor (NK3), Tacr3 (gene 24808) (UniProt P16177); experiment: NVS_GPCR_rNK3: NovaScreen (NVS) G Protein-Coupled Receptor Assay for rat Neurokinin-3 Receptor (NK3) (AID 2283310)
How it was run: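 Filter-based radioligand displacement on rat cortex membrane preparations, read by scintillation 2 h post-dose. Chemicals first tested in duplicate at 25 uM; actives followed up in concentration series with a 50 uM maximum.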

[10] = biological target: rat Glutamate, AMPA Site (AMPA), Gria1 (gene 50592) (UniProt P19490); experiment: NVS_LGIC_rAMPA: NovaScreen (NVS) Ligand-Gated Ion Channel Assay for rat Glutamate, AMPA Site (AMPA) (AID 2283324)
rat Glutamate, AMPA Site (AMPA), Gria1 (gene 50592), sequence (P19490 whole entry, looked up): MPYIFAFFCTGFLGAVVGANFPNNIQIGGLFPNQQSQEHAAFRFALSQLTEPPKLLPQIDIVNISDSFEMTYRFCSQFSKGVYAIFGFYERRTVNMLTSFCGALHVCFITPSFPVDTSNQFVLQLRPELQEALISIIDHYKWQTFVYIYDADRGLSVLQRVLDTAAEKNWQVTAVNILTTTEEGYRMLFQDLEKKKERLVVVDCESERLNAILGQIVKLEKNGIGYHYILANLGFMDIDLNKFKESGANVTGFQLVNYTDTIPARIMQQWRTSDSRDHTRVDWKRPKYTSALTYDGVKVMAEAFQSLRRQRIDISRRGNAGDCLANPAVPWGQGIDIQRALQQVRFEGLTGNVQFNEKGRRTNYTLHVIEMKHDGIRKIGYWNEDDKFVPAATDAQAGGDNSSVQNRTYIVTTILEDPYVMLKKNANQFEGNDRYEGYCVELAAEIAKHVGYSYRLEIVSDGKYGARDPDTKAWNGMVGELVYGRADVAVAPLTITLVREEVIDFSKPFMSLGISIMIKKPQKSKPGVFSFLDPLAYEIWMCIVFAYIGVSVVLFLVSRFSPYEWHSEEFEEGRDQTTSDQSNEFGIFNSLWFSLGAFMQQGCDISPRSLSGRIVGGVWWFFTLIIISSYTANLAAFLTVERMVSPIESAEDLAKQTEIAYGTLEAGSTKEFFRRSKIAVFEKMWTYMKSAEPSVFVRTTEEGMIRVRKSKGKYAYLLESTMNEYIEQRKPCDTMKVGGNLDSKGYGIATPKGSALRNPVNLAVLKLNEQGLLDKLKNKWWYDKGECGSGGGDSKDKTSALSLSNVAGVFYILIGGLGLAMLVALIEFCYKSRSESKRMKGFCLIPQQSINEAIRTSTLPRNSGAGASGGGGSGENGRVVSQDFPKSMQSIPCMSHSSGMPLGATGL
How it was run: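 Screening at 25 uM in duplicate preceded concentration series reaching 50 uM for qualifying compounds. Radioligand displacement on rat forebrain membranes, 1 h, filter-based scintillation readout; reduced binding relative to DMSO.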

[11] = biological target: rat Glutamate, NMDA Agonist Site (GluNMDA), Grin1 (gene 24408) (UniProt P35439); experiment: NVS_LGIC_rGluNMDA_Agonist: NovaScreen (NVS) Ligand-Gated Ion Channel Assay for rat Glutamate, NMDA Agonist Site (GluNMDA) (AID 2283327)
How it was run: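 Radioligand displacement at the agonist site on rat forebrain membrane preparations, read by filter scintillation after 1 h. Chemicals were first run at 25 uM in duplicate; those passing threshold were titrated to a 50 uM maximum.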

[12] = biological target: rat Opioid Receptor, Non-selective Sodium (Na+) Binding, Oprm1 (gene 25601) (UniProt P33535); experiment: NVS_GPCR_rOpiate_NonSelectiveNa: NovaScreen (NVS) G Protein-Coupled Receptor Assay for rat Opioid Receptor, Non-selective Sodium (Na+) Binding (AID 2283311)
rat Opioid Receptor, Non-selective Sodium (Na+) Binding, Oprm1 (gene 25601), sequence (P33535 whole entry, looked up): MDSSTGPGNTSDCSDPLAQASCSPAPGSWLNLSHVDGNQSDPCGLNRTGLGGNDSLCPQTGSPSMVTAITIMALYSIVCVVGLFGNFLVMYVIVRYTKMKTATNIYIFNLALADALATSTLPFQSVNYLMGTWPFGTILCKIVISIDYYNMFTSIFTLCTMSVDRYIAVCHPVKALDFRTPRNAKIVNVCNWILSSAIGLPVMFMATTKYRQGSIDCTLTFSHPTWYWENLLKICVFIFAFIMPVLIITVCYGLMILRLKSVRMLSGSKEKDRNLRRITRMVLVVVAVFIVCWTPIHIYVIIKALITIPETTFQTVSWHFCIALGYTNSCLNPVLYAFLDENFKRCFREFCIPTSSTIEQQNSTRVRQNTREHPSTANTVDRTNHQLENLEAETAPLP
How it was run: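 Filtration radioligand binding on rat forebrain membrane preparations, read 1.5 h after dosing. Single-concentration 25 µM primary screen in duplicate, followed by singleton concentration series to 50 µM max for actives; DMSO baseline.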

[13] = biological target: rat Opioid Receptor, Non-selective Binding, Oprm1 (gene 25601) (UniProt P33535); experiment: NVS_GPCR_rOpiate_NonSelective: NovaScreen (NVS) G Protein-Coupled Receptor Assay for rat Opioid Receptor, Non-selective Binding (AID 2283318)
rat Opioid Receptor, Non-selective Binding, Oprm1 (gene 25601), sequence (P33535 whole entry, looked up): as above
How it was run: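 Filter-based radioligand displacement using rat forebrain membrane preparations, measured 1.5 h post-dosing. Single-concentration duplicate screen at 25 uM, follow-up in concentration series; activity taken as signal loss relative to DMSO.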

[14] = biological target: Glutamate receptor ionotropic, kainate 1 (Rattus norvegicus) (UniProt P22756); experiment: NVS_IC_rKAR: NovaScreen (NVS) Ion Channel Assay for rat Kainic Acid Receptors (KAR) (AID 2283334; active = hit-call score of the fitted dose curve at least 0.9, where 1 is the maximum; inactive = score below 0.9)
How it was run: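 Rat forebrain membrane preparation incubated 1 h with radioligand and test chemical; bound signal read by filtration and scintillation. Single-concentration screen at 25 uM, then concentration series to 50 uM maximum.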

[15] = NVS_IC_rCaDHPRCh_L: NovaScreen (NVS) Ion Channel Assay for rat Calcium Channel, Type L, Dihydropyridine Site (CaDHPRCh_L) (AID 2283320)
How it was run: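 Rat cortex membrane preparation; dihydropyridine-site radioligand displacement read 1 h post-dose by filtration and scintillation. Primary single-point screen 25 uM in duplicate, then concentration series to 50 uM maximum; DMSO as negative control.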

[16] = biological target: bovine Gamma-Aminobutyric Acid Type A Receptor BDZ, alpha 5 site (GABARa5), GABRA5 (gene 523515) (UniProt Q08E50); experiment: NVS_LGIC_bGABARa5: NovaScreen (NVS) Ligand-Gated Ion Channel Assay for bovine Gamma-Aminobutyric Acid Type A Receptor BDZ, alpha 5 site (GABARa5) (AID 2283323)
How it was run: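 Tested first in duplicate at a single 25 uM, with hits re-run in concentration series to a 50 uM maximum. Bovine hippocampal membranes; specific radioligand displacement measured by filter scintillation counting 1 hr post-dose.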

Structure (SMILES): O=C(c1ccccc1)C1CCCCC1
- outcome [1]: inactive

Structure (SMILES): Cc1nn(C)c(Oc2ccccc2)c1C=NOCc1ccc(C(=O)OC(C)(C)C)cc1
- outcome [2]: inactive

Structure (SMILES): COc1nc(C)nc(NC(=O)NS(=O)(=O)c2ccccc2OCCCl)n1
- outcome [3]: inactive
- AC50 [4]: 21.8 µM (active) and 9.77 µM (active)

Structure (SMILES): C[C@]12C[C@H](O)[C@H]3[C@@H](CCC4=CC(=O)CC[C@@]43C)[C@@H]1CC[C@@H]2C(=O)CO
- outcome [5]: inactive

Structure (SMILES): C[C@]12CC[C@@H]3c4ccc(O)cc4C[C@@H](CCCCCCCCCS(=O)CCCC(F)(F)C(F)(F)F)[C@H]3[C@@H]1CC[C@@H]2O (some centres undefined)
- outcome [1]: inactive
- outcome [3]: inactive
- outcome [6]: inactive

Structure (SMILES): CCCCC(CC)CN1C(=O)C2C3C=CC(C3)C2C1=O (centres undefined)
- outcome [1]: inactive
- outcome [3]: inactive

Structure (SMILES): CC1(C)C(C=C(Cl)Cl)C1C(=O)OCc1cccc(Oc2ccccc2)c1 (centres undefined)
- outcome [1]: inactive
- AC50 [3]: 40.2 µM (active)
- outcome [4]: inactive

Structure (SMILES): CCOC(=O)C(C)Oc1ccc(Oc2cnc3cc(Cl)ccc3n2)cc1 (centres undefined)
- outcome [7]: inactive

Structure (SMILES): OB(O)O
- outcome [8]: inactive

Structure (SMILES): S=C([S-])NCCNC(=S)[S-].[Mn+2]
- outcome [9]: inactive
- outcome [10]: inactive
- outcome [11]: inactive
- outcome [3]: inactive
- AC50 [4]: 15.3 µM (active)

Structure (SMILES): CCOC(=O)c1ccc(O)cc1
- outcome [12]: inactive

Structure (SMILES): CCCCOCCOCCOCc1cc2c(cc1CCC)OCO2
- AC50 [3]: 26.9 µM (active)
- AC50 [4]: 12.3 µM (active)

Structure (SMILES): C=CCOC(Cn1ccnc1)c1ccc(Cl)cc1Cl (centres undefined)
- outcome [12]: inactive
- AC50 [13]: 9.36 µM (active)
- AC50 [8]: 4.57 µM (active)
- AC50 [1]: 17 µM (active)
- AC50 [3]: 10.6 µM (active)
- AC50 [2]: 12.5 µM (active)
- outcome [14]: inactive
- AC50 [4]: 8.58 µM (active)

Structure (SMILES): CCOC(=O)NCCOc1ccc(Oc2ccccc2)cc1
- outcome [8]: inactive
- outcome [3]: inactive

Structure (SMILES): CSC(=O)c1cccc2nnsc12
- outcome [12]: inactive
- outcome [6]: inactive

Structure (SMILES): Oc1ccc(C(c2ccc(O)cc2)C(Cl)(Cl)Cl)cc1
- AC50 [15]: 6.47 µM (active)
- outcome [16]: inactive
- outcome [10]: inactive
- outcome [3]: inactive
- AC50 [4]: 4.65 µM (active)

Structure (SMILES): CCCCCCC(C)OC(=O)COc1nc(F)c(Cl)c(N)c1Cl (centres undefined)
- outcome [3]: inactive
- AC50 [4]: 3.75 µM (active)

Structure (SMILES): CCCCC(CC)COC(=O)c1ccccc1C(=O)O (centres undefined)
- AC50 [3]: 39.2 µM (active)
- outcome [4]: inactive

Structure (SMILES): CCCCCOC(=O)COc1cc(N2C(=O)C3=C(CCCC3)C2=O)c(F)cc1Cl
- outcome [10]: inactive
- AC50 [3]: 2.72 µM (active)
- AC50 [4]: 1.23 µM (active)

Structure (SMILES): CCOC(=O)COc1cc(-n2ncc(C(F)(F)F)c(C)c2=O)c(F)cc1Cl
- AC50 [4]: 0.806 µM (active)

Structure (SMILES): CCOC(=O)C(C)Oc1ccc(Oc2nc3ccc(Cl)cc3o2)cc1 (centres undefined)
- outcome [15]: inactive
